# This excerpt belongs to a sample that is enriched for hits.
# IDE exosite FP = insulin-degrading enzyme (human) exo-site inhibition; z-score at 20 µM; purified IDE, FL-6b probe fluorescence polarization; active compounds read low; 17,000 tested, 6.3% active; P14735;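 active = z-score of -3 or lower, meaning strong loss of probe binding signal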;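 also: His-tagged human IDE residues 42-1019 made in E. coli with 30 nM FL-6b probe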
# * hit, by the source's call; ! = a repeat was not active.
SMILES,IDE exosite FP
N#C[C@H]1[C@H](c2ccc(C#Cc3ccccc3F)cc2)[C@@H](CO)N1C(=O)C1CCOCC1,-5.92*
CN1CCCCN2[C@H](CO)[C@@H](c3ccc(-c4ccc(F)cc4)cc3)[C@@H]2C1,0.111
C[C@H]1CN([C@@H](C)CO)C(=O)c2cc(-c3cccc(C(=O)N(C)C)c3)cnc2O[C@@H]1CN(C)C(=O)Cc1ccccn1,-0.0167
C/C=C/c1ccc2c(c1)[C@@H]1[C@@H](CCN1C(=O)Cc1ccncc1)[C@@H](CO)N2C,-0.499
CC(=O)NC[C@H]1[C@@H](c2ccc(-c3ccccc3)cc2)[C@H](CO)N1C(=O)C1CCC1,1.94
CCCNC(=O)N1CC(=O)N2[C@H](CO)[C@H](c3ccc(C#Cc4ccc(F)cc4)cc3)[C@@H]2C1,-0.113
CN(C)C(=O)c1ccc(-c2ccc([C@H]3[C@H](CO)N4C(=O)CN(C(=O)C5CCC5)C[C@@H]34)cc2)cc1,2.64
Cc1cccc(-c2ccc([C@H]3[C@@H](CO)N4CCCCN(C(=O)c5ccc6c(c5)OCO6)C[C@H]34)cc2)c1,-8.11*
CCCC#Cc1ccc([C@@H]2[C@H](CO)N3CCCCN(CC4CC4)C[C@@H]23)cc1,4.1
O=C(Nc1ccccc1)N1CC(=O)N2[C@H](C1)[C@H](c1ccc(-c3ccc(F)cc3)cc1)[C@@H]2CO,-0.228
CC(C)CC#Cc1ccc([C@H]2[C@@H](CO)N3C(=O)CN(C(=O)c4ccc5c(c4)OCO5)C[C@H]23)cc1,0.839
Cc1noc(C)c1S(=O)(=O)Nc1ccc2c(c1)CC(=O)N([C@@H](C)CO)C[C@@H](C)[C@@H](CN(C)Cc1ccc(Oc3ccccc3)cc1)O2,0.553
COc1cccc(S(=O)(=O)N2[C@@H]3CNC[C@H]2C3c2ccc(-c3ccccc3C)cc2)c1 (some centres not stated),-5.31*
CN(C)C(=O)c1ccc(-c2ccc(C3[C@H]4CNC[C@@H]3N4CC3CCCCC3)cc2)cc1 (some centres not stated),-0.236
Cc1cccc(-c2ccc(C3[C@@H]4CNC[C@H]3N4)cc2)c1 (some centres not stated),0.37
COc1ccc(-c2ccc([C@H]3[C@@H](CO)N4C(=O)CN(C(=O)C5CC5)C[C@@H]34)cc2)cc1,-0.0953
COc1ccccc1S(=O)(=O)N(C)C[C@@H]1OCc2cn(nn2)CCCC(=O)N([C@@H](C)CO)C[C@@H]1C,-1.85
C/C=C/c1ccc([C@H]2[C@H](CO)N3C(=O)CN(C(=O)c4cnccn4)C[C@@H]23)cc1,3.67
Cc1cccc(S(=O)(=O)N2CCCCN3[C@H](C2)[C@H](c2ccc(C#CC4CC4)cc2)[C@@H]3CO)c1,2.35
Cc1ccccc1-c1ccc([C@H]2[C@H](CO)N3CCCCN(S(=O)(=O)Cc4ccccc4)C[C@@H]23)cc1,-1.26
CS(=O)(=O)N1[C@@H](C#N)[C@H](c2ccc(C#Cc3cccc(F)c3)cc2)[C@@H]1CO,-0.867
Cc1ccccc1-c1ccc([C@H]2[C@@H](CO)N3CCCCN(Cc4cccnc4)C[C@H]23)cc1,-11.4*
C[C@@H]1CCCn2nncc2COCCNC1=O,0.286
O=C(c1ccc2c(c1)OCO2)N1CC(=O)N2[C@H](CO)[C@H](c3ccc(C#CC4CCCC4)cc3)[C@@H]2C1,-0.331
Cc1ccc(S(=O)(=O)N[C@H]2C=C[C@H](CC(=O)NCc3ccc(Cl)c(Cl)c3)O[C@H]2CO)cc1,1.41
SMILES,IDE exosite FP
COc1cccc(S(=O)(=O)N2[C@@H]3CNC[C@H]2C3c2ccc(-c3cccc(C)c3)cc2)c1 (some centres not stated),-1.52
CCCC#Cc1ccc([C@@H]2[C@H](CO)N3C(=O)CN(S(=O)(=O)c4ccccc4C)C[C@@H]23)cc1,-2.3
COCC(=O)N1CC(=O)N2[C@@H](CO)[C@@H](c3ccc(-c4ccccc4C)cc3)[C@@H]2C1,-12.8*
COCC(=O)N1CCCCN2[C@H](C1)[C@H](c1ccc(-c3ccccc3)cc1)[C@@H]2CO,-0.423
O=C(c1cccnc1)N1CCCCN2[C@H](CO)[C@@H](c3ccc(C#Cc4cccnc4)cc3)[C@@H]2C1,-0.297
COc1cccc(-c2ccc(C3[C@@H]4CN(C(=O)C5CCOCC5)C[C@H]3N4)cc2)c1 (some centres not stated),-7.13*!
CN(C)C(=O)c1cccc(-c2ccc([C@H]3[C@H]4CN(C(=O)C5CCCCC5)CC(=O)N4[C@H]3CO)cc2)c1,2.24
COc1ccccc1S(=O)(=O)N1C[C@@H]2N[C@H](C1)C2c1ccc(-c2cccnc2)cc1 (some centres not stated),1.13
COc1ccccc1NC(=O)N1CCCCN2[C@@H](CO)[C@@H](c3ccc(-c4cccc(C)c4)cc3)[C@@H]2C1,-2.19
N#C[C@H]1[C@H](c2ccc(-c3cccc(F)c3)cc2)[C@@H](CO)N1C(=O)c1cccnc1,1.34
CC(C)C#Cc1ccc([C@@H]2[C@H](CO)N3CCCCN(C(=O)c4ccc5c(c4)OCO5)C[C@@H]23)cc1,2.93
COc1ccccc1C#Cc1ccc([C@@H]2[C@H](C#N)N(C(=O)C3CCCCC3)[C@H]2CO)cc1,-6.62*
CN1C(=O)c2cc(NC(=O)Nc3ccccc3Cl)ccc2OC[C@@H]2O[C@@H](CC(=O)NCCCN3CCOCC3)CC[C@@H]21,-5.06*
CN1C(=O)c2cc(NS(C)(=O)=O)ccc2OC[C@@H]2O[C@@H](CC(=O)NCc3ccccc3)CC[C@@H]21,-1.12
Cc1ccccc1S(=O)(=O)N1CC(=O)N2[C@H](C1)[C@H](c1ccc(C#CCC(C)C)cc1)[C@@H]2CO,1.93
OC[C@@H]1[C@@H](c2ccc(C#Cc3ccccc3)cc2)[C@@H]2CN(Cc3cncnc3)CCCCN12,-6.42*
CC(C)CC#Cc1ccc([C@@H]2[C@@H](CO)N3C(=O)CN(C(=O)CN4CCOCC4)C[C@H]23)cc1,5.55
N#C[C@@H]1[C@@H](c2ccc(-c3cccc(F)c3)cc2)[C@H](CO)N1C(=O)c1cccnc1,0.156
COc1ccc(C#Cc2ccc([C@@H]3[C@H](CO)N4C(=O)CN(C(=O)c5ccncc5)C[C@@H]34)cc2)cc1,3.35
CN(C)CC(=O)N1[C@@H]2c3ccc(C4=CCCCC4)c(=O)n3C[C@@H]2[C@@H](CO)[C@@H]1C(=O)Nc1nccs1,-0.277
COCC(=O)N1CCCCN2[C@H](CO)[C@H](c3ccc(-c4ccccc4)cc3)[C@H]2C1,-0.281
COc1ccc(-c2ccccc2[C@@H]2[C@H](C#N)N(C(=O)c3cccnc3)[C@H]2CO)cc1,-0.535
COCC(=O)N1CC(=O)N2[C@H](CO)[C@@H](c3ccc(C#CC(C)C)cc3)[C@H]2C1,0.863
O=C(Nc1ccccc1F)N1C[C@H]2[C@@H](c3ccccc31)[C@H](CO)N2C(=O)Cc1cccnc1,-0.852
CC(C)[C@H]1COCn2nncc2CC[C@H](Cc2ccc(Cl)cc2)C(=O)N1,0.755
SMILES,IDE exosite FP
C/C=C/c1ccc([C@@H]2[C@@H](CO)N3C(=O)CN(Cc4ccccc4)C[C@@H]23)cc1,0.862
COc1cccc(-c2ccc([C@H]3[C@H](CO)N4C(=O)CN(C(=O)C5CCC5)C[C@@H]34)cc2)c1,-6.77*
COc1ccccc1-c1ccc([C@@H]2[C@@H](C#N)N(C(=O)c3cccnc3)[C@@H]2CO)cc1,-33.8*
O=C(NC[C@H]1[C@H](c2ccccc2)[C@H](CO)N1CC1CCCC1)c1ccncc1,2.98
Cc1ccc(NC(=O)Nc2ccc3c(c2)C(=O)N(C)[C@@H]2CC[C@H](CC(=O)NCC(F)(F)F)O[C@@H]2CO3)cc1,-1.1
Cc1ccccc1-c1ccc([C@@H]2[C@H]3CN(S(=O)(=O)c4cn(C)cn4)CCCCN3[C@H]2CO)cc1,-18.5*
COc1ccc(S(=O)(=O)N(C)C[C@@H]2Oc3ncccc3C(=O)N([C@H](C)CO)C[C@@H]2C)cc1,-0.451
COCC#Cc1ccc([C@@H]2[C@@H](CO)N3C(=O)CN(C(=O)CN4CCOCC4)C[C@@H]23)cc1,0.15
CS(=O)(=O)N1[C@H](C#N)[C@@H](c2ccc(-c3ccccc3F)cc2)[C@@H]1CO,-3.01*
O=S(=O)(c1ccccc1)N1CCCCN2[C@H](CO)[C@H](c3ccc(C#Cc4ccccn4)cc3)[C@H]2C1,-3.19*
CO[C@@H]1CN(C)C(=O)c2cc(NC(=O)Nc3ccccc3Cl)ccc2OC[C@@H](C)N(S(=O)(=O)CC(F)(F)F)C[C@H]1C,0.495

# Source: PubChem
